Measured values from PubChem BioAssay (EPA / NIEHS).
Several values for one entry are separate records, joined by “and”; a condition that tells them apart may be missing. Equal values may be shown once. Results filed as inconclusive are left out. Activity calls are given as the source filed them. How the source made its calls: active means hit-call score of the fitted dose curve at least 0.9, where 1 is the maximum; inconclusive means response in the unintended direction; inactive means score below 0.9.

The compounds below were run against chimpanzee Androgen Receptor (AR), AR (gene 747460) (UniProt O97775) (assay: NVS_NR_cAR: NovaScreen (NVS) Nuclear Receptor Binding Assay for chimpanzee Androgen Receptor (AR) (AID 2283346);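 further: a loss of bound radioligand signal versus DMSO counts as binding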).
chimpanzee Androgen Receptor (AR), AR (gene 747460), sequence (O97775 whole entry, looked up): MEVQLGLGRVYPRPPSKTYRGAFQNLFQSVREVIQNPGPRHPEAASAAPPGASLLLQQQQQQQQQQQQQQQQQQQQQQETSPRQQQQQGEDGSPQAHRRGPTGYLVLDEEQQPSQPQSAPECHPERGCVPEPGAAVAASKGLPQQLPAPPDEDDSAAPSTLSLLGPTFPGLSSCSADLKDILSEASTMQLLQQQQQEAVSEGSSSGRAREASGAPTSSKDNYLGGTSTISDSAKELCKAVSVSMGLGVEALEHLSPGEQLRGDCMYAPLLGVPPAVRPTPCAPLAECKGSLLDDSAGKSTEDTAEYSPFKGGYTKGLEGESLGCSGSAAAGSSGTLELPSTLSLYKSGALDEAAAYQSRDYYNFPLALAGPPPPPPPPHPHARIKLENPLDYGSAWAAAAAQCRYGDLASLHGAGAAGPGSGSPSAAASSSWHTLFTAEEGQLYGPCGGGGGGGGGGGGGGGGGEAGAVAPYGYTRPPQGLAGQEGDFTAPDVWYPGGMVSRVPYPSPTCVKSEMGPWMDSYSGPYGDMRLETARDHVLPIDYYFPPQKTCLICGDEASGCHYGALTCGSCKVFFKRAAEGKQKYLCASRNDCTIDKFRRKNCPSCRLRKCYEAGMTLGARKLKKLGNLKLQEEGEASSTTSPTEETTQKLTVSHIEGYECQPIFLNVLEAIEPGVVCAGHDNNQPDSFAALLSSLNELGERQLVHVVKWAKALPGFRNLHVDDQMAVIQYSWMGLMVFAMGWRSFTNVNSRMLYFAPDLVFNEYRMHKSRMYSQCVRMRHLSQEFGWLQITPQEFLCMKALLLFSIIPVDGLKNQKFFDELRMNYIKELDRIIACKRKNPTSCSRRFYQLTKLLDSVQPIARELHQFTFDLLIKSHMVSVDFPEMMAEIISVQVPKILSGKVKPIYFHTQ
Method: NVS_NR_cAR is a biochemical, single-readout assay that uses extracted gene-proteins from Sf9/Sf21 in a cell-free assay. Measurements were taken 72 hours after chemical dosing in a 96-well plate.NVS_NR_cAR is one of one assay component(s) measured or calculated from the NVS_NR_cAR assay. It is designed to make measurements of radioligand binding, a form of binding reporter, as detected with scintillation counting signals by Lysate-based radiodetection technology.Data from the assay component NVS_NR_cAR was analyzed into 1 assay endpoint. This assay endpoint, NVS_NR_cAR, was analyzed in the positive analysis fitting direction relative to DMSO as the negative control and baseline of activity. Using a type of binding reporter, loss-of-signal activity can be used to understand changes in the binding as they relate to the gene AR. Furthermore, this assay endpoint can be referred to as a primary readout, because the performed assay has only produced 1 assay endpoint. To generalize the intended target to other relatable targets, this assay endpoint is annotated to the nuclear receptor intended target family, where the subfamily is steroidal.
Binding assays used specific radioligands (tritiated, iodinated) with non-radioactive competitive displacement ligands in agonist or antagonist protocols (as indicated) and various reference compounds and inhibitors to titrate specific binding to receptors and transporters. Most enzyme assays (CYPs, kinases, phosphatases, proteases, HDACs) used recombinant protein and specific substrates (fluorescence mostly, some colorimetric and radioactive) and inhibitors, followed by a biochemical separation of substrate and product. All assays for the biochemical HTS were initially run in duplicate at a single concentration (10 uM for CYP450 assays and 25 uM for all others). […] Each assay was run with positive and negative controls, and concurrent controls on every plate. The follow-up (secondary) screen tested active chemical-pairs in concentration series, as well as a few additional assays not tested in the primary screen, some selected negative inactives, and several cases re-run in the concentration series for confirmatory purposes.

SMILES	AC50	outcome
CC(C)(C)C(O)/C(=C\c1ccc(Cl)cc1Cl)n1cncn1 (stereo not given)	1.51 µM (active)	
COP(=S)(OC)Oc1ccc([N+](=O)[O-])cc1	14.6 µM (active)	
Oc1ccc(Cl)cc1Cc1ccccc1	15.3 µM (active) and 15.7 µM (active) and 19.7 µM (active)	
CC(C)(C)C(O)C(Oc1ccc(Cl)cc1)n1cncn1 (stereo not given)	19.6 µM (active) and 25 µM (active) and 20.5 µM (active)	
CCCN(CCOc1c(Cl)cc(Cl)cc1Cl)C(=O)n1ccnc1	19.7 µM (active)	
O=S(=O)(O)C(F)(F)C(F)(F)C(F)(F)C(F)(F)C(F)(F)C(F)(F)C(F)(F)C(F)(F)F	5.81 µM (active)	
Oc1cc(Cl)ccc1Oc1ccc(Cl)cc1Cl	12.4 µM (active) and 15.3 µM (active) and 12.2 µM (active)	
N#Cc1c(Cl)c(Cl)c(Cl)c(C#N)c1Cl		inactive
CC[C@H](C)[C@H]1O[C@]2(C=C[C@@H]1C)C[C@@H]1C[C@@H](C/C=C(\C)[C@@H](O[C@H]3C[C@H](OC)[C@@H](O[C@H]4C[C@H](OC)[C@@H](O)[C@H](C)O4)[C@H](C)O3)[C@@H](C)/C=C/C=C3\CO[C@@H]4[C@H](O)C(C)=C[C@@H](C(=O)O1)[C@]34O)O2 (tested in a mixture with another compound)	5.41 µM (active)	
CCOCN(C(=O)CCl)c1c(C)cccc1CC	15.5 µM (active)	
